In all, about 220,000 compounds went through this assay and about 300 (0.14%) were called active.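 Rule for the calls: active = inhibition of at least 40%; inactive = inhibition below 40%.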 What follows is part of a selection rich in actives, with near analogues and random picks from the rest.
Target: Coagulation factor XI (Homo sapiens) (UniProt P03951)
Experiment: factor XIa enzyme inhibition, large library – biochemical, 1536-well, primary screen (AID 798);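 note: fluorescence of freed AMC excited at 355 nm; 0% = enzyme without compound and 100% = no enzyme blank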
Conditions: purified FXIa, Boc-Glu-Ala-Arg-AMC fluorogenic substrate; at 5 µM; active compounds read high

Coagulation factor XI (Homo sapiens), sequence (P03951 19-387 limits assumed): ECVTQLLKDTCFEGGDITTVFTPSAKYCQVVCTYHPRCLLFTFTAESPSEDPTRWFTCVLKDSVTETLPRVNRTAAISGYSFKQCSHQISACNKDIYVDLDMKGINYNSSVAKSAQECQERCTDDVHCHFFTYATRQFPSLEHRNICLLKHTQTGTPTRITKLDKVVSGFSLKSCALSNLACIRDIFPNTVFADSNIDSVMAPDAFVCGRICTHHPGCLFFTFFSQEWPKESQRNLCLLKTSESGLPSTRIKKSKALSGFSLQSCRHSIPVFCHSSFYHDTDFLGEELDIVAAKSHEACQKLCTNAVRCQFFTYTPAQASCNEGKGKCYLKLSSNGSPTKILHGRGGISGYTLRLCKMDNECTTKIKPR
Coagulation factor XI (Homo sapiens), sequence (P03951 388-625 limits assumed): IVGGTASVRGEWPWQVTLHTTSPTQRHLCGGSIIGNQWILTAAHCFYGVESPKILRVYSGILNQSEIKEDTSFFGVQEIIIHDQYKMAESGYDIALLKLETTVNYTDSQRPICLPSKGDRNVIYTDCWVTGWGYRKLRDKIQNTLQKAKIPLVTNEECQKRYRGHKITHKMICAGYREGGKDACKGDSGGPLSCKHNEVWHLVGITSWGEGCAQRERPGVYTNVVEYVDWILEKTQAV

inhibition, active:
C/C(Cc1ccccc1)=N\NC(=O)CNC(=O)c1ccccc1Cl 56.6%

inhibition, inactive:
CCC(C)(C)NC(=O)CN(Cc1cccs1)C(=O)CNS(=O)(=O)c1ccc(F)cc1 -7.45%
O=C(NCC(=O)N(CC1CCCO1)C(C(=O)NC1CCCCC1)c1ccccc1)c1ccco1 (stereo unspecified) -1.28%
COc1cccc(N2C(=O)CC(N3CCc4ccccc4C3)C2=O)c1 (stereo unspecified) -2.99%
NS(=O)(=O)c1ccc(CCNC(=O)NC2CCCCC2)cc1 3.22%
COc1ccc(CNC(=O)COC(=O)/C=C/c2ccc(S(=O)(=O)N3CCOCC3)cc2)cc1 -3.11%
CN1CCc2ccccc2C1Cc1ccccc1NC(=O)c1sc2ccccc2c1Cl (stereo unspecified) 2.33%
Nc1[nH]c(=S)nc2nc(-c3ccccc3)c(-c3ccccc3)nc12 4.09%
Cc1ccc(Sc2ccncc2S(N)(=O)=O)cc1 5.95%
CC1=NN(/C(=N\c2nnc(C)s2)Nc2ccccc2)[C@H](c2ccc(C)cc2)S1 0.56%
Cc1c(Br)ccc(NC(=O)COc2ccccc2C(N)=O)c1C 3.29%
Cc1c(NC(=O)C(=O)N/N=C/c2cccs2)c(=O)n(-c2ccccc2)n1C -2.28%
O=C1c2ccccc2C(=O)N1CCC(O)C[N+](=O)[O-] (stereo unspecified) 1.96%
CN(C)CC(C)(C)CNC(=O)c1cc(Br)cc(Br)c1O -3.11%
COc1ccc(/C=C/C(=O)c2ccc(OC)cc2O)cc1 2.98%
Cc1nc2cc(NC(=O)NC3CC3)ccc2n1C -5.28%
CCCCCCCCn1c2c(c(=N)c3c1CCC3)CCCC2 1.52%
COc1ccc(SC[C@H](Cc2ccccc2)N2CCN(CCc3ccccc3)CCC2=O)cc1 0.67%
O=C(CNCc1ccc(F)cc1)Nc1ccccc1-c1ccccc1 5.85%
CC(C)Cc1nnc(NC(=O)CCC(=O)Nc2ccc3cn[nH]c3c2)s1 5.73%
COCCNC(=O)C(c1ccc(O)cc1)N(C(=O)CCC(=O)Nc1nccs1)c1ccc(C)cc1 (stereo unspecified) 1.25%

From PubChem BioAssay AID798 (PCMD, 2007)
